# “And” between values parts separate entries of the source, which are not always exact repeats. Identical values can stand only once. Records with an inconclusive call do not appear. Entries that show only a call come without a potency. Where a structure was tested more than once in an assay, its records may differ in their call. The source made the active and inactive calls. Unless noted, calls come from the whole dose curve; as a rule, active = well fitted curve in the direction sought with a large enough effect in the repeat runs; inconclusive = weak or mixed curves; inactive = no such curve, though single readings can be large; an effect the other way counts as inactive or inconclusive.
# Columns and labels:
# [1] = qHTS assay to identify small molecule antagonists of the glucocorticoid receptor (GR) signaling pathway - cell viability counter screen (AID 720693); note: nearly all actives have a fitted effect of over 55% in size
# [2] = qHTS assay for identifying genotoxic compounds that show differential cytotoxicity against isogenic chicken DT40 cell lines with known DNA damage response pathways - wild type cell line (AID 743012); note: nearly all actives have a fitted effect of over 60% in size; note: potency is the fitted concentration of half-maximal effect
# Outline: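 CellTiter-Glo luminescence readout of viability in wild type DT40 cells after 40 h compound exposure at 37 C/5% CO2; 300 cells/well; reagent incubated 30 min at room temperature before reading.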
# [3] = qHTS assay for identifying genotoxic compounds that show differential cytotoxicity against isogenic chicken DT40 cell lines with known DNA damage response pathways - Rev3 mutant cell line (AID 743014); note: nearly all actives have a fitted effect of over 55% in size; note: potency is the fitted concentration of half-maximal effect
# [4] = qHTS assay for identifying genotoxic compounds that show differential cytotoxicity against isogenic chicken DT40 cell lines with known DNA damage response pathways - Rad54/Ku70 mutant cell line (AID 743015); note: nearly all actives have a fitted effect of over 60% in size; note: potency is the fitted concentration of half-maximal effect
# [5] = qHTS assay to identify small molecule antagonists of the androgen receptor (AR) signaling pathway - cell viability counter screen (AID 743033; note: nearly all actives have a fitted effect of over 45% in size)
# [6] = qHTS assay to identify small molecule antagonists of the androgen receptor (AR) signaling pathway using the MDA cell line - cell viability counter screen (AID 743041; note: nearly all actives have a fitted effect of over 45% in size)
# Outline: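 Viability read by CellTiter-Fluor fluorescence in the same wells as the antagonist screen, added after 15.5 h of a 16 h, 37C exposure. Human breast carcinoma MDA-kb2 AR-luc cells, compounds co-dosed with agonist R1881.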
# [7] = qHTS assay to identify small molecule antagonists of the thyroid receptor (TR) signaling pathway - cell viability counter screen (AID 743064); note: nearly all actives have a fitted effect of over 50% in size
# Outline: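 Viability of T3-stimulated (1 nM final) GH3.TRE-Luc cells is measured by CellTiter-Fluor fluorescence after 23.5 h compound exposure at 37 °C plus 30 min reagent incubation.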
# [8] = test system: thyroid hormone receptor (rat, GH3 cells); assay: qHTS assay to identify small molecule agonists of the thyroid receptor (TR) signaling pathway (AID 743066; calls by dose curve)
# [9] = molecular target: Estrogen receptor (Homo sapiens) (UniProt P03372); assay: qHTS assay to identify small molecule antagonists of the estrogen receptor alpha (ER-alpha) signaling pathway (AID 743069; active = well fitted curve in the direction sought with a large enough effect in the signal ratio in the repeat runs, not every such curve was filed as active; the % refers to the signal ratio)
# Sequence of Estrogen receptor (Homo sapiens) (P03372 whole entry, looked up): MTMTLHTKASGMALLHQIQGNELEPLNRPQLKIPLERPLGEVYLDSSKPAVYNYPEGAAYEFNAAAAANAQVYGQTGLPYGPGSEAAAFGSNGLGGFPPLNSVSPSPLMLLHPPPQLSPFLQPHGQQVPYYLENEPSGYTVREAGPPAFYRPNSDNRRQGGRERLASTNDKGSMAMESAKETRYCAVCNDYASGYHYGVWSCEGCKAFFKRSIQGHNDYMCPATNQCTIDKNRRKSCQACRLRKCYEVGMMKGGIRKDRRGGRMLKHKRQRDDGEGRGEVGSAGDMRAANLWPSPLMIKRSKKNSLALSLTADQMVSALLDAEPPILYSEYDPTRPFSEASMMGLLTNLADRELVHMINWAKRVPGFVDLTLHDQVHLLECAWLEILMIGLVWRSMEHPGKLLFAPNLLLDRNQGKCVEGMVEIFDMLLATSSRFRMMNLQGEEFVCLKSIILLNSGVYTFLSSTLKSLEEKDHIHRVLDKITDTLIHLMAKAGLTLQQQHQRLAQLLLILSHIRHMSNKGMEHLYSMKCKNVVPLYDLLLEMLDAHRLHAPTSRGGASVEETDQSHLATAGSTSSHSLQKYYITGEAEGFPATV
# Outline: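 Antagonist mode: compounds in DMSO were co-added with 17beta-estradiol to ER-alpha-bla HEK293 cells (2% charcoal-stripped serum) and left 18 h at 37C. Reporter inhibition was measured as FRET fluorescence after 2 h LiveBLAzer substrate at room temperature.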
# [10] = qHTS assay to identify small molecule antagonists of the estrogen receptor alpha (ER-alpha) signaling pathway - cell viability counter screen (AID 743074; calls by dose curve;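 note: HEK293 cells carrying ER-alpha-UAS-bla reporter stimulated with 17beta-estradiol; nearly all actives have a fitted effect of over 45% in size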)
# [11] = molecular target: Estrogen receptor (Homo sapiens) (UniProt P03372); assay: qHTS assay to identify small molecule agonists of the estrogen receptor alpha (ER-alpha) signaling pathway (AID 743075; calls by dose curve;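 note: HEK293 GripTite cells with ER-alpha and UAS-driven beta-lactamase reporter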)
# [12] = molecular target: Estrogen receptor (Homo sapiens) (UniProt P03372); assay: qHTS assay to identify small molecule agonists of the estrogen receptor alpha (ER-alpha) signaling pathway using the BG1 cell line (AID 743079); note: nearly all actives have a fitted effect of over 20% in size
# [13] = qHTS assay to identify small molecule antagonists of the estrogen receptor alpha (ER-alpha) signaling pathway using the BG1 cell line (AID 743080; calls by dose curve;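 note: BG1 cells stimulated with 17beta-estradiol alongside compound; nearly all actives have a fitted effect of over 25% in size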; note: potency is the fitted concentration of half-maximal effect)
# Outline: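 After 5 days in phenol-red-free 10% charcoal-stripped FBS medium, BG1-Luc-4E2 cells were seeded, left 24 h at 37 C, co-treated with compounds and 17beta-estradiol for 21.5 h, then assayed for viability and luciferase.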
# [14] = qHTS assay to identify small molecule antagonists of the estrogen receptor alpha (ER-alpha) signaling pathway using the BG1 cell line - cell viability counter screen (AID 743081);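 note: compound given together with 17beta-estradiol as the ER stimulus; series mostly up to about 70 µM; nearly all actives have a fitted effect of over 45% in size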
# [15] = molecular target: Aromatase (Homo sapiens) (UniProt P11511); assay: qHTS assay to identify aromatase inhibitors (AID 743083); note: nearly all actives have a fitted effect of over 55% in size; note: potency is the fitted concentration of half-maximal effect
# Sequence of Aromatase (Homo sapiens) (P11511 whole entry, looked up): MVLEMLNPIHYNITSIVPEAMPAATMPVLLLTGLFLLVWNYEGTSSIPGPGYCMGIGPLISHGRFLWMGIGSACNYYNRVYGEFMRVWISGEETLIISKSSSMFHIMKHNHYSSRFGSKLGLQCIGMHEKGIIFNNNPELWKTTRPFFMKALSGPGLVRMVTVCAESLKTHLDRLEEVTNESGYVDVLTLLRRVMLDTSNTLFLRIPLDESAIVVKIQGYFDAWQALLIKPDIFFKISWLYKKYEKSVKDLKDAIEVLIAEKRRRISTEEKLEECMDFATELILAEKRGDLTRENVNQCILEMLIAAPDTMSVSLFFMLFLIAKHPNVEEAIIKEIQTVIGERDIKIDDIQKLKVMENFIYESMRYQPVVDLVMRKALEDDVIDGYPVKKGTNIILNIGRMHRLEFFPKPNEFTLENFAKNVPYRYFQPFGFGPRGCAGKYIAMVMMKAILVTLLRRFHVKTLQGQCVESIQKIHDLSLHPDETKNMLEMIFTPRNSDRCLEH
# [16] = qHTS assay to identify aromatase inhibitors - cell viability counter screen (AID 743084);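 note: cells stimulated with testosterone during compound exposure; nearly all actives have a fitted effect of over 55% in size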; note: potency is the fitted concentration of half-maximal effect
# [17] = qHTS assay to identify small molecule antagonists of the thyroid receptor (TR) signaling pathway (AID 743065); note: nearly all actives have a fitted effect of over 55% in size; note: potency is the fitted concentration of half-maximal effect
# Outline: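 Antagonism measured as loss of luciferase signal in GH3 cells stably carrying a TRE-luciferase reporter, co-treated with compound and T3 (1 nM final) for 23.5 h at 37 C. Viability was read in the same well by CellTiter-Fluor.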
# [18] = molecular target: Androgen receptor (Homo sapiens) (UniProt P10275); assay: qHTS assay to identify small molecule agonists of the androgen receptor (AR) signaling pathway (AID 743036; active = well fitted activation curve with a large enough effect in the signal ratio in the repeat runs, with a control signal flat, not every such curve was filed as active; the % refers to the signal ratio)
# Sequence of Androgen receptor (Homo sapiens) (P10275 whole entry, looked up): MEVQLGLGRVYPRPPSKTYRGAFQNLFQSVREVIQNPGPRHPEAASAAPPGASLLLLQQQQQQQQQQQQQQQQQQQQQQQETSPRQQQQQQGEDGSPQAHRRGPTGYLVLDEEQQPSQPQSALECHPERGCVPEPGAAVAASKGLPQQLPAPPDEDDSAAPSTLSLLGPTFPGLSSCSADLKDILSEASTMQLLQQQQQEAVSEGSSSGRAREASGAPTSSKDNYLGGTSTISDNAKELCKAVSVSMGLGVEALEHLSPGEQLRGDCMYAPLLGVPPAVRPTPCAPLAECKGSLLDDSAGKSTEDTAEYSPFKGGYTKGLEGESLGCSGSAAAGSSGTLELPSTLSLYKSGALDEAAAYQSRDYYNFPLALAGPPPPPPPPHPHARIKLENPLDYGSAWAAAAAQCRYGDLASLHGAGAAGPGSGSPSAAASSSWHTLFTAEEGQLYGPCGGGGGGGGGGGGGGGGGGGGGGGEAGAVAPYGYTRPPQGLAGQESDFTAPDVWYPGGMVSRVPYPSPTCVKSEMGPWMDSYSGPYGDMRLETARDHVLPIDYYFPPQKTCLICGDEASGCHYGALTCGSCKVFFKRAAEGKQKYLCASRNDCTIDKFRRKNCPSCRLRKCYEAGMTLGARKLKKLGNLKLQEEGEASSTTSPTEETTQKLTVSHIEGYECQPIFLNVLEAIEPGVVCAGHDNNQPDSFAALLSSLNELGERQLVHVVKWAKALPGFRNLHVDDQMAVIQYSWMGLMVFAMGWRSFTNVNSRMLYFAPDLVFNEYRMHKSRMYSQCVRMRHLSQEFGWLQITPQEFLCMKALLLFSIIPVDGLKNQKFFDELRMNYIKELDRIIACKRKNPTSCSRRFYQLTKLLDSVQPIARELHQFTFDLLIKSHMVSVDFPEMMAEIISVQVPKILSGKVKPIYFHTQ
# Outline: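 Screening used 2,000 AR-bla HEK293 cells per well, treated 16 h at 37C with test compounds in DMSO alongside positive and DMSO-only controls; beta-lactamase activity was then read by LiveBLAzer B/G FRET fluorescence after 2 h at room temperature.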
# [19] = molecular target: Androgen receptor (Homo sapiens) (UniProt P10275); assay: qHTS assay to identify small molecule agonists of the androgen receptor (AR) signaling pathway using the MDA cell line (AID 743040; note: nearly all actives have a fitted effect of over 20% in size; note: potency is the fitted concentration of half-maximal effect)
# Outline: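 Luciferase agonist assay: 16 h compound exposure at 37C without CO2 in MDA-kb2 AR-luc cells, whose MMTV promoter responds to both AR and GR. Luminescence measured after 30 min room-temperature incubation with ONE-Glo.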
# [20] = molecular target: Androgen receptor (Homo sapiens) (UniProt P10275); assay: qHTS assay to identify small molecule antagonists of the androgen receptor (AR) signaling pathway using the MDA cell line (AID 743042; note: nearly all actives have a fitted effect of over 55% in size)
# Outline: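 Antagonist mode: compounds plus R1881 agonist added to MDA-kb2 AR-luc cells, incubated 16 h at 37C. Luciferase reporter luminescence quantified, with multiplexed CellTiter-Fluor readout for cell viability.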
Compound,Potency [1],Potency [2],Potency [3],Potency [4],Potency [5],Potency [6],Potency [7],Potency [8],Potency [9],Potency [10],Potency [11],Potency [12],Potency [13],Potency [14],Potency [15],Potency [16],Potency [17],outcome [18],Potency [19],Potency [20]
C=CC(=O)O,inactive,inactive,inactive,inactive,inactive,inactive,inactive,inactive,inactive,inactive,inactive,inactive,inactive,inactive,inactive,inactive,–,–,–,–
O=S(=O)(O)CO,inactive,inactive,inactive,inactive,inactive,inactive,–,inactive,–,inactive,–,–,–,inactive,inactive,inactive,inactive,–,–,–
CC(=O)OCC1=C(C(=O)O)N2C(=O)[C@@H](NC(=O)CSc3ccncc3)[C@H]2SC1,inactive,inactive,inactive,inactive,inactive,inactive,–,inactive,–,inactive,–,–,–,inactive,inactive,inactive,–,–,–,–
Cc1ccc(S(=O)(=O)NC(=O)NC2CCCCC2)cc1,inactive,inactive,inactive,inactive,–,inactive,inactive,inactive,inactive,inactive,inactive,inactive,inactive,inactive,inactive,inactive,inactive,–,–,–
O=C1OC[C@H](Cc2cccc(O)c2)[C@H]1Cc1cccc(O)c1,inactive,inactive,inactive,inactive,–,inactive,–,inactive,–,inactive,–,–,–,inactive,inactive,inactive,inactive,–,–,–
O=NN(CCCl)C(=O)NCCCl,inactive,inactive,inactive,inactive,–,inactive,inactive,inactive,inactive,inactive,inactive,inactive,inactive,inactive,inactive,inactive,–,inactive,inactive,inactive
CC(O)Cn1cnc2c1c(=O)n(C)c(=O)n2C (stereo not drawn),inactive,inactive,inactive,inactive,–,inactive,inactive,inactive,–,–,–,–,–,inactive,inactive,inactive,inactive,–,–,–
O=C(O)CN1C(=O)c2cccc3cccc(c23)C1=O,inactive,inactive,inactive,inactive,–,inactive,inactive,inactive,–,inactive,–,–,–,inactive,inactive,inactive,–,–,–,–
O=[N+]([O-])C1(Br)COCOC1,inactive,12.2 µM (active),21.7 µM (active),21.7 µM (active),–,inactive,–,–,inactive,inactive,inactive,inactive,96.9 µM (active),inactive,30.6 µM (active),43.3 µM (active),15.4 µM (active),–,–,–
COc1ccc(-n2nc(C(F)F)cc2-c2ccc(S(C)=O)cc2)cc1 (stereo not drawn),inactive,61.1 µM (active),30.6 µM (active),54.5 µM (active),–,inactive,–,inactive,–,inactive,inactive,inactive,–,inactive,inactive,–,–,–,–,–
CCCCCCCC(=O)OCCCCCC,inactive,inactive,inactive,inactive,–,inactive,–,inactive,–,inactive,–,–,–,inactive,inactive,inactive,inactive,inactive,inactive,inactive
CC(CCc1ccc(O)cc1)NCCc1ccc(O)c(O)c1 (stereo not drawn),inactive,13.3 µM (active),26.6 µM (active),23.7 µM (active),inactive,–,inactive,–,–,inactive,inactive,inactive,inactive,inactive,–,–,inactive,–,–,–
CC(C)(C(=O)c1cccnc1)c1cccnc1,inactive,inactive,inactive,inactive,inactive,inactive,–,–,inactive,inactive,inactive,inactive,inactive,inactive,inactive,inactive,–,–,–,–
CSCC[C@H](NC(=O)[C@H](Cc1c[nH]c2ccccc12)NC(=O)CCNC(=O)OC(C)(C)C)C(=O)N[C@@H](CC(=O)O)C(=O)N[C@@H](Cc1ccccc1)C(N)=O,inactive,inactive,inactive,inactive,inactive,inactive,–,–,inactive,inactive,inactive,inactive,inactive,–,inactive,inactive,–,–,–,–
CC(C)COC(=O)COc1cc(Cl)c(Cl)cc1Cl,inactive,inactive,inactive,inactive,–,inactive,inactive,inactive,inactive,inactive,inactive,inactive,inactive,inactive,inactive,inactive,–,–,–,–
COc1ccc(/C=C/C(=O)c2ccc(OC)cc2OC)cc1,inactive,10.6 µM (active),16.8 µM (active),18.8 µM (active),inactive,inactive,–,inactive,–,inactive,–,–,–,inactive,inactive,inactive,–,–,–,–
CC1=C2[C@@H]([C@H](C)CC[C@H]2/C=C(\C)C(=O)O)[C@H](O)C1,inactive,inactive,inactive,inactive,–,inactive,inactive,inactive,inactive,inactive,inactive,inactive,inactive,inactive,inactive,inactive,inactive,–,–,–
O=C(O)/C=C/c1ccc(O)c(O)c1,inactive,inactive,inactive,inactive,–,inactive,inactive,inactive,–,inactive,–,–,–,inactive,inactive,–,inactive,–,27.5 µM (active),inactive
C[C@@H]1[C@H](O)[C@@H](C)/C=C/C=C\C=C\C=C\C=C\C=C\C=C\[C@H](O[C@@H]2O[C@H](C)[C@@H](O)[C@H](N)[C@@H]2O)C[C@@H]2O[C@](O)(C[C@@H](O)C[C@@H](O)[C@H](O)CC[C@@H](O)C[C@@H](O)CC(=O)O[C@H]1C)C[C@H](O)[C@H]2C(=O)O (stereo in doubt),inactive,inactive,inactive,inactive and 61.1 µM (active),inactive,inactive,–,–,inactive,inactive,inactive,inactive,inactive,inactive,inactive,inactive and 34.4 µM (active),–,–,–,–
CC(C)(C)S,inactive,inactive,inactive,inactive,inactive,–,inactive,inactive,inactive,inactive,inactive,inactive,inactive,inactive,inactive,inactive,inactive,–,–,–
COc1ccc(N)c([N+](=O)[O-])c1,inactive,inactive,inactive,inactive,–,inactive,–,inactive,–,inactive,–,–,–,inactive,inactive,inactive,inactive,–,–,–
Nc1ccn([C@H]2CS[C@@H](CO)O2)c(=O)n1,inactive,inactive,inactive,inactive,inactive,inactive,–,–,–,inactive,–,–,–,inactive,inactive,inactive,–,–,–,–
CC12CC3CC(C)(C1)CC(N)(C3)C2,inactive,26.6 µM (active),29.8 µM (active),29.8 µM (active),inactive,–,–,–,inactive,–,inactive,inactive,inactive,inactive,inactive,inactive,–,–,–,–
OCC(CO)n1cnc(-c2ccc(F)cc2)c1-c1ccnc(Oc2ccccc2)n1,inactive,68.5 µM (active),68.5 µM (active),68.5 µM (active),–,inactive,–,inactive,inactive,inactive,inactive,inactive,inactive,inactive,inactive,inactive,–,–,–,–
CCOC(=O)c1c(N)sc2c1CCN(Cc1ccccc1)C2,inactive,29.8 µM (active),29.8 µM (active),26.6 µM (active),–,inactive,inactive,inactive,inactive,inactive,inactive,–,–,–,inactive,inactive,–,–,–,–

# From PubChem BioAssay (Tox21)
